In the OligoGym collection:

Target: MARCH9
Test: pooled miR-30 sensor sort-seq; sequence = guide strand
Conditions: shRNA
Also: reference of the scale not given here.

Sequence | sensor-assay potency score (higher = more potent)
TGCATCTCCTCCTATGTCCTTG | -0.947
TGAAAGAGCAGATCCTGTCGTT | 0.563
ATACATGCCGTAGCAGATCTGA | -0.925

Target: MAST4
Test: as above
Conditions: shRNA

Sequence | sensor-assay potency score (higher = more potent)
TTTGTCCACAGAGTCTTCCTTC | 0.0254
TTCACATCGGAGAAGCTCCTTG | -0.392
TTTGCTTTTCACCAACAGCGGA | -0.849
TATACTTCAGTGATTTTCCAGG | -0.751
TTGGCCTTCAGCTTGTCGCGGT | 0.119
TAACTGATGCAACTTCTCCTGG | -0.165
TTTCTTTCGGAGGTAATCGATG | -1.18
TTGCCTATTAAGCTTTTCCGGT | -0.995
TTCTGTGCTTTCTAATCGCTGC | 0.164
TTGCTAATCAATTTAATCGTTT | -0.519
TTGCTTTTCACCAACAGCGGAC | -0.756
TAGGTAGTAAAATTCTTCCGGA | 0.168

Target: MATR3
Test: as above
Conditions: shRNA

Sequence | sensor-assay potency score (higher = more potent)
TTGTGTAATAATCCACTGCGGC | -0.905
TTCTTGTTCTTTACCTTCGGTT | -0.715
TATACCAACAGGAACATTGGGC | 0.454
TTCACTTGTATCTTTGTTGGGA | 0.73
TTGATCAAACTTCTGATCTGGC | 0.816
TTCGGTTGAACTCTCAGTCTTC | 0.606
TTGAACTCTCAGTCTTCTGGGA | 0.368
TATTCTTTGCAACTTCTTCATT | -0.992
TTTCTCACCATCTTCACCGGAC | -0.137
TAAGCTTTTTCTTTGCTGCTGC | 0.692
TTTCTCAGACAGGTCAACCTTC | 0.61
TTGCTTTTGATCAAACTTCTGA | -0.275

Target: MBD3
Test: as above
Conditions: shRNA

Sequence | sensor-assay potency score (higher = more potent)
TCGCTCTTGACCTTGTTGCTGG | -0.788
TTGGTAATCTTGGTCACCGGCT | -0.729
TTGAAGATGGACGCCGTCTGGC | -0.445
TTCTTCTCCCAGAAGAGCTGGC | -0.362
TTGCTCATCAGCATCTTGCCCG | -0.234
ATCAGCATCTTGCCCGTGCGGA | -0.991
ATCTTGCTCATCAGCATCTTGC | -1.63
TAATCTTGGTCACCGGCTGCTT | -0.615
TCGTCGTCGTCCTCAGCGCAGG | -1.74
TTGGGGAGGTCCATGGTCTTGA | -0.977
TTGCTGCGGAACTTCTTCCCGC | -0.815
TCGTCGGTCACCATGAAGGCTT | -0.866
